Experimental data taken from PubChem BioAssay (NCATS).
Results filed as inconclusive are left out. A call without a number means that no potency is given here. A number with no mark means an inactive call. Calls of active or inactive are those of the source. Calls come from the whole dose curve; as a rule, active = well fitted inhibition curve with a large enough effect in the repeat runs; inconclusive = weak or mixed curves; inactive = flat fitted curve, though single readings scatter.

molecular target: Cytochrome P450 2D6 (Homo sapiens) (UniProt P10635); assay: Cytochrome P450 family 2 subfamily D member 6 (CYP2D6) small molecule antagonists: luciferase biochemical (cell-free) qHTS assay (AID 1645840); conditions: P450-Glo CYP2D6 enzyme, luciferin luminescence, 1 h; series mostly up to 57.4 µM; note: nearly all actives have a fitted effect of over 55% in size
Sequence (P10635 whole entry, looked up): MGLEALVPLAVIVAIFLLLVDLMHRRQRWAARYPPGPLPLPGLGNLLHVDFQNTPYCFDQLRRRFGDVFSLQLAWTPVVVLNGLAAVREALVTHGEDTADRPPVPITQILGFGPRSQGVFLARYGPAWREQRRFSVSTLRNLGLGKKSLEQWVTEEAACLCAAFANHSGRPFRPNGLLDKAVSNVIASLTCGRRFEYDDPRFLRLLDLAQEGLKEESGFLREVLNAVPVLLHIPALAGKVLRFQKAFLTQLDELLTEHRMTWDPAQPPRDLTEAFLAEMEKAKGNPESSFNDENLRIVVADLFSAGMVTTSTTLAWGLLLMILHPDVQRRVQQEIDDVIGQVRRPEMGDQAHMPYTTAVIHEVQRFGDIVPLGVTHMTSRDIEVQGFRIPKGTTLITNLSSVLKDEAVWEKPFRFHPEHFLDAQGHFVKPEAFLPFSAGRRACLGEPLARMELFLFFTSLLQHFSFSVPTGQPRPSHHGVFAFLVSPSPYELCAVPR
Description: National Center for Advancing Translational Sciences [NCATS] Assay Overview: Cytochrome P450 (CYP) enzymes are membrane-bound hemeproteins that play a key role in metabolism of drugs and xenobiotics. Assaying the effect of chemicals on CYP isozymes is useful to minimize the adverse drug reactions and toxicities in drug development process. Chemical compounds were tested for their effect on CYP enzyme activities by using P450-Glo (TM) screening systems (Promega Corporation, Madison, WI). These systems provide a luminescent method containing proluciferin substrates and are converted to luciferin products by CYP isozymes. The luciferin products formed are detected with a luciferin detection reagent, and the amount of light produced is proportional to CYP activity. P450-Glo (TM) CYP2D6 screening system (Catalog. No. V9890) was used to detect the compounds that interfere in CYP2D6 activity.
Assay Protocol Summary: Two ul of enzyme-substrate mix was dispensed into medium binding white/solid 1536-well plates (Greiner Bio-One North America Inc., Monroe, NC) using a Flying Reagent Dispenser (FRD, Aurora Discovery, San Diego, CA). […] The assay plates were incubated at room temperature for 10 min. Then 2 ul of NADPH regeneration solution was added to each well of the assay plates using an FRD and incubated at room temperature for 1 h. The reaction was stopped by adding 4 ul of detection reagent using an FRD and after 20 min incubation at room temperature, the luminescence signal was measured using a ViewLux plate reader (Perkin Elmer, Shelton, CT). Data were expressed as relative luminescence units.
Potency is the fitted concentration of half-maximal effect.

Q: With `Cc1cccc(OCC(O)CNC(C)(C)C)c1C` (stereo not given) as the compound, how does the Potency read?
A: 11 µM (active)

Q: How did the Potency turn out when `Nc1ccc(C(=O)OCC(O)CO)cc1` (stereo not given) was run?
A: inactive

Q: `Nc1nnnn1-c1ccccc1` was tested. Which Potency did it give?
A: inactive

Q: How did the Potency turn out when `Cc1ccc(-c2ccccc2C#N)cc1` was run?
A: inactive

Q: For `O=C(O)Cn1c(=O)n(Cc2ccc(Br)cc2F)c(=O)c2ccc(Cl)cc21`, which Potency is on record?
A: inactive

Q: `C=C(C)C(=O)OCC(O)CO` (stereo not given) was tested. Which Potency did it give?
A: inactive

Q: For `CC(C)C[C@H](NC(=O)CNC(=O)[C@H](Cc1ccc(O)cc1)NC(=O)[C@H](CO)NC(=O)[C@H](Cc1c[nH]c2ccccc12)NC(=O)[C@H](Cc1cnc[nH]1)NC(=O)[C@@H]1CCC(=O)N1)C(=O)N[C@@H](CCCN=C(N)N)C(=O)N1CCC[C@H]1C(=O)NCC(N)=O` (stereo in doubt), which Potency is on record?
A: inactive

Q: Which Potency does the source give for `CC(=O)N[C@@H](CCC(N)=O)C(=O)O` here?
A: inactive

Q: How did the Potency turn out when `CC(C)(C)C1CCC(CC2=C(O)c3ccccc3C(=O)C2=O)CC1` (stereo not given) was run?
A: inactive

Q: With `Cc1c(C)c2c(c(C)c1OC(=O)CCC(=O)OCCO)CC[C@@](C)(CCC[C@H](C)CCC[C@H](C)CCCC(C)C)O2` as the compound, how does the Potency read?
A: 12.3 µM (active)

Q: How did the Potency turn out when `C/C(=N\O)[C@@H](C)NCC(C)(C)CN[C@H](C)/C(C)=N/O` was run?
A: inactive

Q: How did the Potency turn out when `CO[C@@H]1[C@@H](OC)[C@H](C)[C@@](O)(CC(=O)O)O[C@H]1[C@H](C)[C@H]1O[C@@]2(CC[C@@](C)([C@H]3CC[C@@](C)([C@@H]4O[C@@H]([C@H]5O[C@](C)(O)[C@H](C)C[C@@H]5C)C[C@@H]4OC4C[C@H](OC)[C@@H](OC)[C@H](C)O4)O3)O2)C[C@H](O)[C@H]1C` (stereo not given in full) was run?
A: inactive

Q: Which Potency does the source give for `CC(=O)N(CC(O)CO)c1c(I)c(C(=O)NCCO)c(I)c(C(=O)NCC(O)CO)c1I` (stereo not given) here?
A: inactive

Q: Which activity change, negative = inhibition does the source give for `NCC[C@H](O)C(=O)N[C@@H]1C[C@H](N)[C@@H](O[C@H]2O[C@H](CN)[C@@H](O)[C@H](O)[C@@H]2O)[C@H](O)[C@@H]1O[C@H]1O[C@H](CO)[C@@H](O)[C@H](N)[C@@H]1O` here?
A: 10.7% [at 0.91 µM]

Q: Which Potency does the source give for `O=C(O)c1cn(C2CC2)c2cc(Cl)c(F)cc2c1=O` here?
A: inactive

Q: `CC(C)(C)C(=O)OCOC(=O)C1N2C(=O)CC2S(=O)(=O)C1(C)C` (stereo not given) was tested. Which Potency did it give?
A: inactive

Q: `NC(=O)NC1N=C([O][Al])NC1=O` (stereo not given) was tested. Which Potency did it give?
A: 13.8 µM (active)

Q: With `O=C(OCC(COC(=O)c1cccnc1)(COC(=O)c1cccnc1)COC(=O)c1cccnc1)c1cccnc1` as the compound, how does the Potency read?
A: inactive

Q: For `CC(C)(c1ccc(O)cc1)c1ccc(O)cc1`, which Potency is on record?
A: 43.9 µM (active)

Q: With `CCCCNc1ccc(C(=O)OCCN(CC)CC)cc1` as the compound, how does the Potency read?
A: 3.47 µM (active)

Q: `COc1cc(NS(=O)(=O)c2ccc(N)cc2)nc(C)n1` was tested. Which Potency did it give?
A: inactive

Q: How did the Potency turn out when `Fc1ccc(C(c2ccc(F)cc2)N2CCNCC2)cc1` was run?
A: 7.76 µM (active)

Q: `O=C(O)Cc1ccc(OCCNC[C@H](O)c2ccccc2)cc1` was tested. Which Potency did it give?
A: inactive

Q: For `Cc1cccc(N(C)C(=S)Oc2ccc3c(c2)CCC3)c1`, which Potency is on record?
A: inactive

Q: How did the Potency turn out when `CN1CC[C@H](c2c(O)cc(O)c3c(=O)cc(-c4ccccc4Cl)oc23)[C@H](O)C1` was run?
A: 12.3 µM (active)

Q: With `O=C1NC2CCCCN2C12CCN(CCCN1c3ccccc3CCc3ccc(Cl)cc31)CC2` (stereo not given) as the compound, how does the Potency read?
A: 2.45 µM (active)

Q: For `CC(C)(C)c1nnc(NS(=O)(=O)c2ccccc2)s1`, which Potency is on record?
A: inactive

Q: How did the Potency turn out when `O=C(CCCCC(=O)Nc1c(I)cc(I)c(C(=O)O)c1I)Nc1c(I)cc(I)c(C(=O)O)c1I` was run?
A: inactive

Q: For `CC(C)OC(=O)c1cc2c(OCC(O)CNC(C)(C)C)cccc2[nH]1` (stereo not given), which Potency is on record?
A: 11 µM (active)

Q: How did the Potency turn out when `CC(=O)[C@@]1(O)CC[C@H]2[C@@H]3C[C@H](C)C4=CC(=O)CC[C@]4(C)[C@H]3CC[C@@]21C` was run?
A: inactive

Q: How did the Potency turn out when `Cc1ccccc1C(=O)N1CC/C(=N\OS(=O)(=O)O)c2ccc(Cl)cc21` was run?
A: inactive

Q: `O=C(COCCOCCOCC(=O)Nc1c(I)cc(I)c(C(=O)O)c1I)Nc1c(I)cc(I)c(C(=O)O)c1I` was tested. Which Potency did it give?
A: inactive

Q: `CC(=O)/C=C/C=C1/C2CCC(C2)C1(C)C` (stereo not given) was tested. Which Potency did it give?
A: 17.4 µM (active)

Q: For `CC(=O)Nc1c(I)c(NC(C)=O)c(I)c(C(=O)O)c1I`, which Potency is on record?
A: inactive

Q: Which Potency does the source give for `Cc1ccc2ccc(Cl)cc2n1` here?
A: inactive

Q: `Cc1cc(O)c(C)c(C)c1O` was tested. Which Potency did it give?
A: inactive

Q: With `Brc1ccccc1-c1ccccc1` as the compound, how does the Potency read?
A: inactive

Q: For `O=C1NCCN1CCN1CCC(c2cn(-c3ccc(F)cc3)c3ccc(Cl)cc23)CC1`, which Potency is on record?
A: 1.55 µM (active)

Q: With `CCCCC/C=C\C/C=C\CCCCCCCC(=O)NC(C)c1ccccc1` (stereo not given) as the compound, how does the Potency read?
A: 3.89 µM (active)

Q: How did the Potency turn out when `CNC(=O)c1cnn(-c2nc(N)c3ncn([C@@H]4O[C@H](CO)[C@@H](O)[C@H]4O)c3n2)c1` was run?
A: inactive
